About 16,000 (7.3%) of roughly 220,000 compounds were called active. Roughly 25% stayed inconclusive and do not appear here. No cut-off for these calls is given here. The entries come from a sample that favours actives as a whole.
Molecular target: T1, Aldehyde dehydrogenase 1A1 (Homo sapiens) (UniProt P00352)
T1 sequence (whole entry): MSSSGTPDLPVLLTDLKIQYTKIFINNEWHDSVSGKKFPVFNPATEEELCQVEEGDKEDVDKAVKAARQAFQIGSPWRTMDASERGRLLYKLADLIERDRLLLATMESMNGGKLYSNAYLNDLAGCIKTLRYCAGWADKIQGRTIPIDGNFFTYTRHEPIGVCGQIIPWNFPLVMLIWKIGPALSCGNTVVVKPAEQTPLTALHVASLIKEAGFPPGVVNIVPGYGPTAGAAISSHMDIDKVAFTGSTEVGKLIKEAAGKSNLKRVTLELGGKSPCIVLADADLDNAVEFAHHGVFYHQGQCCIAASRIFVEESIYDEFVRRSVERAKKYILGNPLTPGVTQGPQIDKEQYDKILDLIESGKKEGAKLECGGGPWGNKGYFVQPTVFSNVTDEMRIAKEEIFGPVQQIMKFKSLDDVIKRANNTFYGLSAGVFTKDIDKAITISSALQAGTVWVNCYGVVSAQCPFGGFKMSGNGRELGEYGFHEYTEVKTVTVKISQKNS
Assay: qHTS Assay for Inhibitors of Aldehyde Dehydrogenase 1 (ALDH1A1). [Related pubchem assays: 1030 (qHTS Validation Assay for Inhibitors of aldehyde dehydrogenase 1 (ALDH1A1))]
Assay type: functional

Potency, inactive:
CCc1ccc(Oc2coc3cc(OCC(=O)Nc4cc(C)ccc4C)ccc3c2=O)cc1
N#CC1=C(N)Oc2c(oc(CO)cc2=O)C12C(=O)Nc1ccc(Cl)cc12 (centres undefined)
CCOC(=O)CN1C(=O)N[C@@H](c2cccc(C(F)(F)F)c2)C(C(=O)OC)=C1C
O=C(N/N=C/c1ccc2c(c1)OCO2)c1ccc(Br)o1
O=C(O)c1ccc2c(c1)CC(c1ccccc1)OC2=O (centres undefined)
C[C@@H]1C[C@H]2[C@@H]3C[C@H](F)C4=CC(=O)C=C[C@]4(C)[C@@]3(F)[C@@H](O)C[C@]2(C)[C@@]1(O)C(=O)CO
O=C(Cn1c2ccccc2c(=O)c2cc([N+](=O)[O-])ccc21)Nc1ccccc1Cl
CC(C(=O)NN=C(c1ccccc1)c1ccccc1)N1CCCC1 (centres undefined)

Potency, active:
CC(C)C1SC(N/N=C/c2ccco2)=NC1=O (centres undefined) 200 µM
CCOC(=O)N1CCN(c2nc3ccccc3nc2C(C#N)C(=O)NCCc2ccccc2)CC1 (centres undefined) 398 µM
O=C(c1no[n+]([O-])c1C(=O)c1csc2ccccc12)c1csc2ccccc12 3.55 µM
COc1ccc(N2CC(C(=O)OCC(=O)c3cccc(OC)c3)CC2=O)cc1 (centres undefined) 224 µM
O=C(/C=C/c1ccc(Cl)cc1)c1cccs1 12.6 µM
CC(=O)OCc1ccccc1 20 µM

— ChEMBL document CHEMBL1201862, “PubChem BioAssay data set” (2004)
